Screening data from PubChem.
IL1B secr inh = blocks inflammasome-driven IL-1 beta release. THP-1 LPS/ATP IL-1B secretion, AlphaLISA, 16 h; hits give low values. 360,000 compounds, 4.7% hits. activity change, % at 57.5 µM; in the data active = activity change below about -50%; inconclusive = mostly about -30% to -49%; note: % is set by controls: 0 for no effect and ±100 for the full control effect
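THP-1 cells pretreated 1 hr with compounds (up to 57.5 uM final), then stimulated with LPS (250 ng/mL final) plus ATP (1.25 mM final); secreted IL-1B measured by AlphaLISA after 16 hr, decreased signal indicating inhibition.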
DT40 TDP1 no CPT = qHTS for Inhibitors of human tyrosyl-DNA phosphodiesterase 1 (TDP1): qHTS in cells in absence of CPT; DT40 Tdp1-/- hTDP1 cells, no CPT, ATP luminescence, 48 h; Potency, µM (highest dose often 46.2 µM), for inactives: top-dose activity change, negative = growth inhibition, actives largely listed as inhibitors; 420,000 compounds, 15% hits; note: potency is the fitted concentration of half-maximal effect; % is set by controls: 0 for no effect and ±100 for the full control effect; nearly all actives have a fitted effect of over 55% in size
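Growth kinetics read by CellTiter-Glo luminescence after ≥48 hr at 37 °C. Cells: DT40 Tdp1-/- stably carrying human TDP1, 400 per well, compound exposure in the absence of CPT (DMSO vehicle).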
TDP1 cell CPT = DT40-hTDP1 cell growth loss with CPT | chicken DT40 Tdp1-/-;hTDP1 cells + 20 nM CPT, ATP luminescence, 48 h | Potency, µM (series often up to 46.2 µM), for the others: at the top dose activity change, negative = growth inhibition, most hits filed as inhibitors | 420,000 compounds, 12% hits | AID 686979; note: potency is the fitted concentration of half-maximal effect; % is set by controls: 0 for no effect and ±100 for the full control effect; nearly all actives have a fitted effect of over 55% in size
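Chicken DT40 Tdp1-/- cells complemented with human TDP1, 400 cells/well, exposed to compounds plus 20 nM camptothecin for at least 48 h at 37 C; viability read as ATP content by CellTiter-Glo luminescence.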
MCF10A rerep = induces DNA re-replication in MCF 10a normal breast cells | MCF 10A DNA re-replication, Hoechst nuclear intensity, 48 h | Potency, µM (series often up to 46.1 µM), without a hit: at the top dose activity, positive = re-replication, hits mostly activators | 350,000 compounds, 2.9% hits | AID 624296; note: potency is the fitted concentration of half-maximal effect; % of control where 0% means no effect; nearly all actives have a fitted effect of over 50% in size
SW480 rerep = inducers of DNA re-replication in SW480 colon cancer cells; SW480 DNA re-replication, Hoechst DNA content imaging, 48 h; Potency, µM (doses to about 46.1 µM), for inactives: at the highest dose re-replication activation, actives largely listed as activators; 340,000 compounds, 1.8% hits; AID 624297; note: potency is the fitted concentration of half-maximal effect; % of control where 0% means no effect; nearly all actives have a fitted effect of over 55% in size
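Cells (250 per well) received 23 nL compound or DMSO by pin tool and were kept 48 hr at 37 C, 5% CO2. Nuclei were then stained with Hoechst for 40 min and scanned for DNA content.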
BCR signal inh = inhibitors of chronic active B-cell receptor signaling. ABC-DLBCL IkBa-CBG/CBR reporter, luminescence ratio, 4 h. Potency, µM (highest dose often 46.1 µM), without a hit: top-dose activity change, negative = inhibition, most hits filed as inhibitors. 340,000 compounds, 0.05% hits; active = well fitted inhibition curve with a large enough effect in the signal ratio, with a control signal flat, not every such curve was filed as active; inconclusive = small, poorly fitted or top-dose-only effect, or effect the other way, or a change in a side signal; the % refers to the signal ratio;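 note: potency is the fitted concentration of half-maximal effect; plate controls were basal doxycycline-induced cells for no effect and cells given 10 µM MG132 for full effect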
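Compounds up to 46 uM were incubated four hours with TMD8 cells whose green CBG68 luciferase is fused to IkappaBalpha; red CBR luminescence normalised the signal, and concentration-effect curves were fitted to fusion, red and ratio data.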
Active calls of the source: *; ? = inconclusive; nt = no result shown. A selection: hits, their analogues and other compounds. The true share with any hit is near 19%. Unless noted, calls come from the whole dose curve; as a rule, active = well fitted curve in the direction sought with a large enough effect; inconclusive = small, poorly fitted or top-dose-only effect, or another doubt; inactive = no such curve, though single readings can be large; an effect the other way counts as inactive or inconclusive.

SMILES	IL1B secr inh	DT40 TDP1 no CPT	TDP1 cell CPT	MCF10A rerep	SW480 rerep	BCR signal inh
CCOc1ccccc1C(=O)Nc1cccc(-c2ccc(N3CCOCC3)nn2)c1	-62.3*	16.4µM*	?	26.1%	1.1%	?
COc1ccc(/C=N/Nc2cc(C)nc(N3CCOCC3)n2)cc1OC	-23.9	?	2.9%	0.0%	-3.4%	-24.3%
CCCC1(c2ccccc2)NC(=O)N(CC(=O)c2[nH]c(C)c(C(=O)OCC)c2C)C1=O (centres undefined)	-16.7	20.6µM*	?	26.4%	10.9%	?
Cc1cc(NC(=O)c2cc(-c3cccc(OCC(C)C)c3)nc3ccccc23)no1	0.0	?	?	?	15.0%	0.2%
Fc1ccc(-c2n[nH]c(=S)n2Cc2ccccc2)cc1	27.6	-3.4%	13.3%	10.0%	5.5%	?
Cc1cc(F)cc(-c2cc(C(=O)NCc3ccco3)[nH]n2)c1	?	-9.2%	7.6%	nt	nt	nt
O=S(=O)(c1ccc(Cl)cc1)c1nc(-c2cccs2)oc1SCc1ccc(F)cc1	nt	?	20.6µM*	nt	nt	nt
CC(=O)NC(c1ccc2ccccc2c1)c1ccc2cccnc2c1O (centres undefined)	138.7	4.61µM*	3.26µM*	?	?	0.6%
COc1ccc(-c2nnc(SCc3nc4ccccc4s3)n2C(C)C)cc1	-10.9	20.6µM*	?	-2.4%	3.7%	-1.0%
CCOc1ccc(OCc2cccc(C(=O)Nc3ccc(CN4CCCCC4)cc3)c2)cc1	-100.1*	20.6µM*	8.2µM*	?	?	?
COc1cccc(-c2cc(C(=O)NCc3ccccc3)[nH]n2)c1	nt	-3.8%	-14.3%	nt	nt	?
CC(C)CCNC(=O)CSCc1cnn(-c2ccccc2)c1-n1cccc1	nt	20.6µM*	20.6µM*	nt	nt	nt
CCc1nnc(NS(=O)(=O)c2ccc(NC(=O)c3ccccc3)cc2)s1	8.0	2.0%	2.9%	-0.2%	-19.4%	1.5%
O=C(CN1CCN(c2ccccc2F)CC1)c1c[nH]c2ccccc12	12.5	?	?	-3.2%	-2.0%	?
Oc1ccc(-c2cn3c(n2)SCC3)cc1O	70.3	23.1µM*	?	-5.9%	?	-7.0%
COc1ccccc1N1CCN(C(=O)Cn2ncc3c2-c2cc(C)ccc2OC3)CC1	nt	20.6µM*	25.9µM*	nt	nt	nt
Cc1nn2c(=O)cc(COC(=O)c3c(F)cccc3Cl)nc2s1	-0.6	12.4%	-0.5%	2.1%	-10.6%	?
O=C(Nc1ccc2c(c1)CCC2)c1cc(=O)[nH]c2ccccc12	13.2	-17.7%	-13.0%	-11.5%	3.2%	?
O=C(COc1ccccc1Cl)NNC(=O)c1ccc2c(=O)n3c(nc2c1)CCC3	-25.3	1.3%	-26.6%	2.3%	5.3%	14.9%
Cc1ccc(C(=O)c2c(C)oc3c2C(=O)C(=O)c2ccccc2-3)cc1	-121.0*	2.59µM*	2.06µM*	18.4µM*	13µM*	?
O=C(N/N=C/c1cccc(O)c1)c1csc2ccccc12	-11.3	0.651µM*	?	2.2%	-5.1%	?
CCN1CCN(C(=O)c2ccccc2N(Cc2ccccc2)S(=O)(=O)c2ccc(OC)cc2)CC1	?	?	?	7.5%	19.7%	-11.8%
COc1ccc(NC(=O)Cn2c(=O)n(-c3ccc(OC)cc3)c(=O)c3ccc(C(=O)NCc4ccc(C)cc4)cc32)cc1	nt	-1.8%	?	nt	nt	nt
COc1ccc(NC(=O)C(c2ccncc2)n2c(=O)c(-c3ccco3)nc3ccccc32)cc1 (centres undefined)	-23.4	23.1µM*	?	nt	nt	nt
O=C(OCc1cn([C@H]2C[C@H](c3ccccc3)N(Cc3cccs3)C[C@@H]2O)nn1)c1ccccc1	-17.9	20.6µM*	?	nt	nt	nt
SMILES	IL1B secr inh	DT40 TDP1 no CPT	TDP1 cell CPT	MCF10A rerep	SW480 rerep	BCR signal inh
N#CCCN(Cc1cccnc1)C(=S)NC(=O)C1CC1	nt	nt	nt	nt	nt	6.4%
O=C(CCCN1C(=O)c2cccc3cccc(c23)C1=O)N1CCN(c2ccccn2)CC1	-3.6	?	?	3.1%	-0.3%	1.0%
O=C(NCC(c1ccccc1)N1CCCC1)C1CCN(C(=O)Nc2ccccc2)CC1 (centres undefined)	-14.3	-25.9%	-5.8%	?	?	5.2%
COc1ccc(-n2c(/C=C/c3cccc(C(F)(F)F)c3)nc3ccccc3c2=O)cc1Cl	nt	13µM*	8.2µM*	nt	nt	1.5%
CS(=O)(=O)N1N=C(c2cccs2)CC1c1ccccc1 (centres undefined)	-20.1	-13.5%	-19.1%	5.1%	-0.4%	-0.4%
O=C(Nc1ccc(F)cc1)C1CC(=O)n2cnnc2N1 (centres undefined)	13.6	-6.6%	-3.0%	-29.0%	0.651µM*	3.6%
N#Cc1cc(Cl)c(NCC2CCCO2)cc1C#N (centres undefined)	32.1	-21.6%	-14.3%	18.1%	?	?
COc1cc2c(N3CCN(C(=O)Nc4ccc(OC(C)C)cc4)CC3)ncnc2cc1OCCCN1CCCCC1	nt	21.1µM*	?	nt	nt	nt
COc1cc(OC)c(C(=O)OCC(=O)Nc2cccc(S(=O)(=O)NC3=NCCCCC3)c2)cc1OC	2.4	?	?	0.4%	-8.1%	nt
CCNC(=O)C1CCCN(C(=O)c2ccc(C#N)cc2)CC1 (centres undefined)	23.3	-1.0%	-19.0%	nt	nt	nt
